From PubChem BioAssay
An excerpt weighted towards active compounds, which were near 3.5% of everything screened.
MITF inh = blocks human microphthalmia-associated transcription factor; O75030; AlphaScreen MITF homodimerization, bead proximity signal; inhibition, % at 2.6 µM; 650,000 compounds, 0.91% hits; in the data active means inhibition above about 50%;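 further: 0% = vehicle wells with protein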
Target sequence (O75030 whole entry, looked up): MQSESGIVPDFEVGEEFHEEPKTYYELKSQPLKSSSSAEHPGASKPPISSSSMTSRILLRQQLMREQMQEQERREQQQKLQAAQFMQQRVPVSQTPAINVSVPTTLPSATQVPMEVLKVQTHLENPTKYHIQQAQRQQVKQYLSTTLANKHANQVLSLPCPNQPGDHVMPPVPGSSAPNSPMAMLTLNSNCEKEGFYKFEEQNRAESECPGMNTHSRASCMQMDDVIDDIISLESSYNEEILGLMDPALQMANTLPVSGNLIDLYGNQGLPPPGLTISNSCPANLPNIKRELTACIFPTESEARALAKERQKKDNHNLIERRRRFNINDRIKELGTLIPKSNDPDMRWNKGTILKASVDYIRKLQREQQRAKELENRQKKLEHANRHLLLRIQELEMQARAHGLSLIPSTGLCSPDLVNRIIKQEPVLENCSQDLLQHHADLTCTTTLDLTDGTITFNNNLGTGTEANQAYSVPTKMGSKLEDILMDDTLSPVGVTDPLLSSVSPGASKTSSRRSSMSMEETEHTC
GPR151 ag = human GPR151 activation; Q8TDV0; PathHunter beta-arrestin GPR151 cells, luminescence; activation, % at 11.2 µM; 650,000 compounds, 1% hits; AID 1508602; in the data active means activation above about 4.9%;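 further: 0% = median of compound wells and 100% = cells with positive control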
TEAD-YAP block = TEAD-YAP interaction inhibition; HEK-TIYL cells, TEAD-Gal4/YAP UAS-luciferase luminescence; inhibition, % at 9.12 µM; 640,000 compounds, 1.4% hits; in the data active means inhibition above about 32%;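 further: 0% = median of test compound wells and 100% = reference inhibitor wells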
FBW7 activator = activators of human E3 ligase FBW7; AlphaScreen FBW7–phospho-cyclin E peptide binding, activator screen; normalized activity (activation), % at 26.1 µM; 650,000 compounds, 0.13% hits; in the data active means normalized activity above about 1.9%;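 further: purified mutant Fbw7 with reduced substrate affinity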
MITF inh conf = confirmation of human MITF inhibitors. inhibition, % at 2.6 µM. 4,700 compounds, 16% hits. AID 1259372. shares compounds with MITF inh. AlphaScreen MITF homodimerization, biotin/His-MITF beads;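 active means inhibition above a cutoff derived from the DMSO control wells, cut at about 28% in these data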;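 further: 0% = MITF dimer wells with DMSO only; inhibitors lower the bead chemiluminescence by keeping MITF from dimerizing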
AlphaScreen DR = AlphaScreen optical interference, dose response counter-screen | AID 1259373 | IC50, µM | AlphaScreen optical interference counterscreen, cell-free | shares compounds with MITF inh | 480 compounds, 6% hits; call rule not given here
AS interf ctr = counter-screen: compounds optically interfering with AlphaScreen; shares compounds with MITF inh; LysRS AlphaScreen counterscreen, signal interference, triplicate; inhibition, % at 2.6 µM; 4,700 compounds, 7.6% hits;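 active means inhibition above a cutoff derived from the DMSO control wells, cut at about 30% in these data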
Starred values were filed as active, the others as inactive; x = not tested or not shown.

SMILES	MITF inh	GPR151 ag	TEAD-YAP block	FBW7 activator	MITF inh conf	AS interf ctr	others
Cc1nc2sccn2c1C(=O)c1ccc(Br)cc1	16	-1	-14	0	x	x
COc1ccc(C2N(c3cccc(C)c3)CCN2c2cccc(C)c2)cc1[N+](=O)[O-]	-6	1	-7	0	x	x
COc1cccc(CN2CCN(C3CCCC(C)C3)CC2)c1OC (stereo unspecified)	70*	-1	7	0	12	17
COc1ccccc1-c1c(C)nn2c(NCc3cccs3)cc(C)nc12	54*	1	-5	0	1	14
Cc1ccc(C)n1-c1ccc(Cl)cc1O	0	0	5	0	x	x
Cn1cc(CCCC(=O)NCc2cccnc2)c2ccccc21	7	1	4	0	x	x
CC(C)(C)c1csc2ncc(C(=O)NCCN3CCCC3)c(=O)n12	-5	0	1	0	x	x
CC(C)(C)c1ccc(SCCc2ccccn2)cc1	63*	-1	-54	0	2	7
Cc1ccc(C(=O)NC(=S)NCC(=O)c2ccccc2)cc1	-8	3	-17	0	x	x
CN(C)CCNCCCOc1ccccc1-c1ccccc1	74*	1	-1	0	2	22
CN1CCN(c2ccc(-c3nc(NCCOc4ccccc4)c4ncn(-c5ccsc5)c4n3)cc2)CC1	6	0	11	0	x	x
COC(=O)CN1C(=O)S/C(=C/c2cc(Br)cs2)C1=O	3	2	0	0	x	x
COC(=O)c1c(C)oc2ccc(NS(=O)(=O)c3ccc(Cl)cc3)cc12	-5	0	16	0	x	x
c1ccc(Oc2cccc(CN3CCN(Cc4ccccn4)CC3)c2)cc1	75*	-1	2	0	-5	5
CSc1sc(C)cc1C(N)=O	-9	0	2	0	x	x
CC1(C)CC(=O)C2=C(C1)Nc1ccccc1N1C(=O)c3ccccc3C21 (stereo unspecified)	-5	0	-16	0	x	x
CC(=O)Oc1ccccc1-c1nc2s/c(=C\c3cn(-c4ccccc4)nc3-c3ccc(OCCC(C)C)cc3)c(=O)n2n1	-14	1	4	0	x	x
CN1CCC(N(C)Cc2ccc(Cl)cc2)CC1	53*	1	-11	0	-5	0
COCCCNC(=O)/C(C#N)=C/c1ccc(-c2ccc(C(=O)O)c(Cl)c2)o1	63*	2	2	0	67*	-4	AlphaScreen DR=>6.5
CCc1ccc(CN2CCN(Cc3cc(OC)c(OC)c(OC)c3)CC2)cc1	58*	0	2	0	-3	1
CC1CCCCN1C(=O)c1ccc(Oc2cnccn2)cc1 (stereo unspecified)	75*	0	-2	0	4	13
O=C(c1ccc([N+](=O)[O-])cc1)N1CCSC1c1ccc(Br)cc1 (stereo unspecified)	70*	-1	0	2	-13	-3
COc1cccc(-c2cnc(NCc3ccc(F)cc3F)n2C)c1	51*	2	-5	0	-15	-4
CN1CCC(N(C)CC(O)COCc2ccccc2F)CC1 (stereo unspecified)	17	0	8	1	x	x
CCN(CC)C(=O)Cn1c(=O)n(-c2ccccc2)c(=O)c2oc3ccccc3c21	-4	1	8	0	x	x
SMILES	MITF inh	GPR151 ag	TEAD-YAP block	FBW7 activator	MITF inh conf	AS interf ctr	others
CCc1cc2c(nc1CC)CCN(CC/C(C)=N/O[C@@H]1O[C@H](COC(C)=O)[C@@H](OC(C)=O)[C@H](OC(C)=O)[C@H]1OC(C)=O)C2	-13	2	x	0	x	x
CC(C)C(=O)N1CCN(CC(O)COc2ccccc2C(C)C)CC1 (stereo unspecified)	52*	-1	5	0	10	12
COc1cccc(-n2nnc(-c3nc(-c4ccc(Cl)cc4)no3)c2N)c1	4	1	-2	0	x	x
CC1Cc2ccccc2N1C(=O)c1ccc2c(c1)OCO2 (stereo unspecified)	2	0	7	0	x	x
COC(=O)C1CCN(c2ccc([N+](=O)[O-])cc2[N+](=O)[O-])CC1	12	2	-3	1	x	x
CC(=O)Nc1cccc(-c2cnc(N3CCN(C(=O)c4ccco4)CC3)c3nccn23)c1	16	-5	92*	3.2*	x	x
COCCNCCOc1ccccc1C(C)C	58*	1	4	0	17	42*
COc1ccc(CN(C)CCc2ccccn2)c(OC)c1	77*	-1	2	0	4	3
Cn1cccc1CN1CCN(Cc2ccccc2)CC1	70*	1	8	0	7	20
COc1cc(OC)cc(C(=O)N2CCN(Cc3ccc(Cl)cc3)CC2)c1	58*	-1	10	0	27	15
O=C(CN1CCN(c2ccccn2)CC1)N(Cc1ccccc1)Cc1ccccc1	91*	1	-1	0	10	13
Cc1ccc(C(C)(C)C)c(OCCOCCn2cncn2)c1	78*	1	9	0	0	5
COc1ccc(NS(=O)(=O)c2ccc3c(c2)OCCO3)c(OC)c1	85*	0	9	0	-2	-2
COC(=O)C1=CN(C)C=C(C(=O)OC)C1c1cccc(OCc2ccccc2)c1	-21	0	-16	2	x	x
CC(=O)Nc1ccc(N2C(=O)c3ccccc3C2(O)Cc2ccccc2)cc1 (stereo unspecified)	55*	0	-2	0	33*	16	AlphaScreen DR=>6.5
CCSCCOC(=O)C1=C(C)NC2=C(C(=O)C(C(=O)OC)C(C)C2)C1c1cccc(OCc2ccccc2)c1 (stereo unspecified)	71*	0	-2	0	-18	-8
Cc1ccc(NC(=O)C2(N(C)C(=O)Cc3nc(N)n[nH]3)CCCCC2)cc1	47	-2	6	0	x	x
O=C(NCCSc1ccccc1)c1cccnc1	77*	0	-38	0	-1	-3
COc1cccc(CN2CCCCC2c2cccnc2)c1OC (stereo unspecified)	73*	0	-6	0	14	14
CCCn1c(CCC(=O)NC2CCCCCC2)nc2cccnc21	-21	-1	0	0	x	x
COc1cccc(CN2CCN(Cc3ccco3)CC2)c1	76*	-1	-9	0	14	20
CCOc1cc(NC(=O)c2ccccn2)c(OCC)cc1NC(C)=O	60*	0	6	0	52*	76*
CN(CCc1ccccn1)Cc1ccc2c(c1)CN(Cc1cccs1)CCO2	20	0	6	0	x	x
C/C(=N\N=C(/N)SC1CC(=O)N(C)C1=O)c1ccc(F)cc1 (stereo unspecified)	6	0	4	0	x	x
CN(C)CC(C)(C)CNC(=S)NCc1ccc2c(c1)OCO2	54*	1	9	0	0	-2
O=C(NCCCc1ccccc1)c1ccc(I)cc1	-8	-1	-70	0	x	x
